# According to publication PMC5540273 (PLoS ONE, 2017):
# Like-named read-outs stand apart in the source and are kept apart here.
# How the values were obtained:
# Conditions in all cases: n = 1
# ANKK1 = tested on: ANKK1
# ARK5 = tested on: T1, ARK5
# T1 construct: gene NUAK1
# ASK1 = tested on: T2, ASK1
# T2 construct: gene MAP3K5
# ASK2 = tested on: T3, ASK2
# T3 construct: gene MAP3K6
# AURKA = tested on: AURKA
# AURKB = tested on: AURKB
# AURKC = tested on: AURKC
# AXL = tested on: AXL
# BIKE = tested on: T4, BIKE
# T4 construct: gene BMP2K
# BLK = tested on: BLK
# [1] = concentration: 1 μM, replicates: in singlicate
# 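Also: KINOMEscan kinase panel screen.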
SMILES,%Inh (ANKK1; [1]) [%],%Inh (ARK5; [1]) [%],%Inh (ASK1; [1]) [%],%Inh (ASK2; [1]) [%],%Inh (AURKA; [1]) [%],%Inh (AURKB; [1]) [%],%Inh (AURKC; [1]) [%],%Inh (AXL; [1]) [%],%Inh (BIKE; [1]) [%],%Inh (BLK; [1]) [%],%Inh (ANKK1; 1 µM) [%],%Inh (ARK5; 1 µM) [%],%Inh (ASK1; 1 µM) [%],%Inh (ASK2; 1 µM) [%],%Inh (AURKA; 1 µM) [%],%Inh (AURKB; 1 µM) [%],%Inh (AURKC; 1 µM) [%],%Inh (AXL; 1 µM) [%],%Inh (BIKE; 1 µM) [%],%Inh (BLK; 1 µM) [%]
O=C(O)COc1ncnc2cc(-c3ccc4[nH]ncc4c3)sc12,12,0,0,0,45,28,0,21,0,1,–,–,–,–,–,–,–,–,–,–
O=c1cc(N2CCOCC2)nc2n(Cc3cccc(Cl)c3Cl)ccn12 [GSK2286295],5,24,0,0,12,18,23,100,24,35,–,–,–,–,–,–,–,–,–,–
Cc1ccccc1-n1cnc2c(N)ncnc21 [SKF-97510],0,0,7,0,0,0,0,0,0,9,–,–,–,–,–,–,–,–,–,–
COc1cccc(-c2cc(-c3c[nH]nc3-c3ccccn3)ccn2)c1 [GW680338],13,0,0,27,0,0,89,7,54,8,–,–,–,–,–,–,–,–,–,–
O=S(=O)(c1ccc(-c2ccnc3[nH]ccc23)cc1)N1CCCC1 [GSK846226],0,0,3,14,13,20,60,46,87,0,–,–,–,–,–,–,–,–,–,–
CC1=C(C(=O)Nc2cc3cn[nH]c3cc2F)C(c2ccc(C(F)(F)F)cc2)CC(=O)N1 (stereo not drawn) [GSK429286],0,7,0,24,23,1,46,0,19,42,–,–,–,–,–,–,–,–,–,–
COc1cc(Nc2nccc(N3CCC(NC(=O)Nc4cc(C)ccc4C)C3)n2)cc(OC)c1OC (stereo not drawn) [GSK1379762],13,50,1,7,92.7,94.4,81,0,60,10,–,–,–,–,–,–,–,–,–,–
CN(C)CCN(C)C(=O)c1cc(-c2ccncc2)c(-c2ccc(Cl)c(O)c2)o1.Cl.Cl [SB-710397],0,0,18,0,0,9,0,8,13,12,–,–,–,–,–,–,–,–,–,–
Cc1ccc(NC(=O)Nc2cccc(C(F)(F)F)c2)cc1 [GSK955403],–,–,–,–,–,–,–,–,–,–,0,0,20,0,0,0,19,0,4,0
Cc1ccc(-c2cc(-c3c[nH]nc3-c3ccccn3)ccn2)cc1 [GW684088],0,94.7,0,0,2,0,10,5,20,0,–,–,–,–,–,–,–,–,–,–
COc1ccc2nc(-c3cccc(C)n3)nc(Nc3ccncc3)c2c1 [GSK204919],0,6,8,0,0,3,6,2,3,31,–,–,–,–,–,–,–,–,–,–
Cn1cncc1-c1ccc2ncnc(Nc3ccc(OCc4ccccc4)cc3)c2c1 [GW320571],0,72,16,7,0,100,38,10,23,13,–,–,–,–,–,–,–,–,–,–
Cn1ccc2ncnc(Oc3cccc(C(=O)Nc4ccccc4)c3)c21,28,14,0,0,21,0,26,3,14,1,–,–,–,–,–,–,–,–,–,–
O=C1NC(=O)C(N2CCc3ccccc32)=C1c1ccccc1Cl [SB-373598],18,10,7,13,0,10,3,0,18,7,–,–,–,–,–,–,–,–,–,–
Nc1ncnc2[nH]c(-c3ccccc3)nc12 [AH5015],14,0,5,20,100,24,14,0,24,10,–,–,–,–,–,–,–,–,–,–
NC(=O)c1nnc2ccccc2c1N,34,0,20,40,0,32,40,19,51,0,–,–,–,–,–,–,–,–,–,–
Fc1cc(Cl)ccc1Nc1ccnc2cc(I)ccc12 [GW551191],5,3,0,0,0,28,41,0,16,38,–,–,–,–,–,–,–,–,–,–
COc1ccccc1CNC(=O)c1cc(C(=O)c2ccccc2C)c[nH]1 [GSK364507],0,10,0,2,100,22,11,8,0,17,–,–,–,–,–,–,–,–,–,–

SMILES,%Inh (ANKK1; [1]) [%],%Inh (ARK5; [1]) [%],%Inh (ASK1; [1]) [%],%Inh (ASK2; [1]) [%],%Inh (AURKA; [1]) [%],%Inh (AURKB; [1]) [%],%Inh (AURKC; [1]) [%],%Inh (AXL; [1]) [%],%Inh (BIKE; [1]) [%],%Inh (BLK; [1]) [%],%Inh (ANKK1; 1 µM) [%],%Inh (ARK5; 1 µM) [%],%Inh (ASK1; 1 µM) [%],%Inh (ASK2; 1 µM) [%],%Inh (AURKA; 1 µM) [%],%Inh (AURKB; 1 µM) [%],%Inh (AURKC; 1 µM) [%],%Inh (AXL; 1 µM) [%],%Inh (BIKE; 1 µM) [%],%Inh (BLK; 1 µM) [%]
CCn1c(-c2ccccn2)nc2cnccc21 [SB-736398],0,0,17,0,0,3,7,12,16,9,–,–,–,–,–,–,–,–,–,–
Cc1ccc(NC(=O)Nc2cccc(Cl)c2)cc1-c1ccc(C(=O)Nc2ccncc2)cc1 [GSK1398468],17,6,2,0,15,14,44,0,29,0,–,–,–,–,–,–,–,–,–,–
CS(=O)(=O)c1ccc(-c2c(-c3ncn[nH]3)sc(N3CCOCC3)c2C#N)cc1,0,1,0,0,22,0,2,0,6,8,–,–,–,–,–,–,–,–,–,–
Fc1cccc(COc2nnc(-c3ccc4c(c3)CCO4)o2)c1,0,5,0,23,15,37,0,0,0,0,–,–,–,–,–,–,–,–,–,–
Cc1cccc(-c2nc(Nc3ccc4[nH]ncc4c3)c3ccccc3n2)n1 [GW857175],0,1,0,13,0,3,22,26,33,3,–,–,–,–,–,–,–,–,–,–
CC(=O)Nc1nc2cnc(Nc3cc(NC(=O)c4cccc(CCC#N)c4)ccc3C)nc2s1,0,7,0,16,12,18,7,0,10,0,–,–,–,–,–,–,–,–,–,–
Cl.c1ccc(-c2n[nH]cc2-c2ccnc(-c3ccc(CN4CCOCC4)cc3)c2)nc1 [GW776245],0,0,1,0,0,6,8,0,20,9,–,–,–,–,–,–,–,–,–,–
COc1cccc(NC(=O)NC2CCN(c3ccnc(Nc4ccc(F)cc4)n3)C2)c1 (stereo not drawn) [GSK1379721],4,9,8,4,21,0,8,0,0,0,–,–,–,–,–,–,–,–,–,–
COc1cc2ncnc(Nc3ccc4nc(-c5ccccc5)[nH]c4c3)c2cc1OC.Cl [GW282450],16,0,0,0,99.1,28,48,23,14,26,–,–,–,–,–,–,–,–,–,–
COc1cc2ncn(-c3cc(OCC4CCCO4)c(C(N)=O)s3)c2cc1OC (stereo not drawn) [GSK204607],0,17,7,0,0,1,80,0,72,0,–,–,–,–,–,–,–,–,–,–
Cc1csc(-c2nc(Nc3ccncc3)c3ccccc3n2)n1 [GW869640],18,0,11,37,41,45,1,0,0,5,–,–,–,–,–,–,–,–,–,–
Cl.Oc1ccc(-c2nc(-c3ccccc3)[nH]c2-c2ccncc2)cc1 [SB-428218],10,62,24,0,0,32,0,0,0,58,–,–,–,–,–,–,–,–,–,–
COC(=O)c1c(-c2ccccc2)c2cc(OC)ccc2c(=O)n1Cc1ccccc1,0,27,0,37,25,22,0,0,0,0,–,–,–,–,–,–,–,–,–,–
CCn1c(-c2cccnc2O)nc2cnccc21 [SB-736715],0,0,0,0,8,0,0,38,0,0,–,–,–,–,–,–,–,–,–,–
CS(=O)(=O)c1ccc(-c2nc3n(c2-c2ccncc2)CCC3)cc1 [SKF-105942],0,8,11,0,0,34,0,0,3,9,–,–,–,–,–,–,–,–,–,–
Cc1ccc(NC(=O)Nc2cc(C(C)(C)C)nn2-c2ccccc2)cc1 [GSK1014915],0,0,1,22,0,17,18,2,22,20,–,–,–,–,–,–,–,–,–,–
COc1ccc(Nc2nccc(NCCNC(=O)Nc3ccccc3F)n2)cc1 [GSK1379901],22,23,0,4,12,36,28,0,12,0,–,–,–,–,–,–,–,–,–,–
CN1C(=O)C(Nc2ccc(Cl)c(C(=O)O)c2)=C(c2ccc(Cl)cc2)C1=O [SB-404290],0,0,0,33,19,31,5,10,0,0,–,–,–,–,–,–,–,–,–,–
